Measurements reported in PubChem BioAssay (EPA / NIEHS).
Inconclusive results are not listed. Active and inactive are the calls of the source. Rule for the calls: active = hit-call score of the fitted dose curve at least 0.9, where 1 is the maximum; inconclusive = response in the unintended direction; inactive = score below 0.9.

test: ACEA_AR_agonist_AUC_viability: ACEA Biosciences xCELLigence Real-Time Cell Analysis on Androgen Receptor Agonism for Viability (AID 2283775);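 for AC50: viability read 80 hours after compound addition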
In short: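 Real-time impedance tracking of 22Rv1 growth, readings every 5 min for 5 h then hourly; area-under-curve viability endpoint at 80 hours, relative to DMSO. Compounds at eight concentrations, 1:4 steps, top 100 uM, n = 2.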

Structure (SMILES)	AC50	outcome
CC(C1CC1)C(O)(Cn1cncn1)c1ccc(Cl)cc1 (stereo unspecified)	49.8 µM (active)	
CCc1cccc(CC)c1N(COC)C(=O)CCl	50 µM (active)	
CCCOc1nn(C(=O)NS(=O)(=O)c2ccccc2C(=O)OC)c(=O)n1C		inactive
CC(C)=CC1C(C(=O)OCN2C(=O)C3=C(CCCC3)C2=O)C1(C)C (stereo unspecified)	44 µM (active)	
CCCCN(CC)c1c([N+](=O)[O-])cc(C(F)(F)F)cc1[N+](=O)[O-]	60.9 µM (active)	
CC[C@H](C)[C@H]1O[C@]2(C=C[C@@H]1C)C[C@@H]1C[C@@H](C/C=C(\C)[C@@H](O[C@H]3C[C@H](OC)[C@@H](O[C@H]4C[C@H](OC)[C@@H](NC)[C@H](C)O4)[C@H](C)O3)[C@@H](C)/C=C/C=C3\CO[C@@H]4[C@H](O)C(C)=C[C@@H](C(=O)O1)[C@]34O)O2	0.874 µM (active)	
CCC(CC)Nc1c([N+](=O)[O-])cc(C)c(C)c1[N+](=O)[O-]	64.5 µM (active)	
Cc1ccn2nc(S(=O)(=O)Nc3c(F)cccc3F)nc2n1		inactive
Cc1cc(C2CC2)nc(Nc2ccccc2)n1	75.6 µM (active)	
CCCCOC(=O)c1ccccc1C(=O)O		inactive
CC(=NC#N)N(C)Cc1ccc(Cl)nc1		inactive
CCOP(=S)(OCC)SCCSCC	78.1 µM (active)	
COc1ccc(C(=CC(=O)N2CCOCC2)c2ccc(Cl)cc2)cc1OC		inactive
CN(C)NC(=O)CCC(=O)O		inactive
CC(C)[C@H](C(=O)O[C@H](C#N)c1cccc(Oc2ccccc2)c1)c1ccc(Cl)cc1	17.2 µM (active)	
CSc1nc(NC(C)C)nc(NC(C)C)n1		inactive
COP(=O)(OC)C(O)C(Cl)(Cl)Cl (stereo unspecified)		inactive
Cc1nn(-c2cc(NS(C)(=O)=O)c(Cl)cc2Cl)c(=O)n1C(F)F		inactive
CC(COc1ccc(Oc2ccccc2)cc1)Oc1ccccn1 (stereo unspecified)	58.9 µM (active)	
CCCCSP(=O)(SCCCC)SCCCC	78.1 µM (active)	
CC(C)N(C(=O)SCC(Cl)=C(Cl)Cl)C(C)C	89.9 µM (active)	
CNC(=O)Oc1cccc2c1OC(C)(C)O2		inactive
CNc1cnn(-c2cccc(C(F)(F)F)c2)c(=O)c1Cl		inactive
FC(F)C(F)(F)OCC(Cn1cncn1)c1ccc(Cl)cc1Cl (stereo unspecified)	66.4 µM (active)	
COP(=O)(OC)OC(Br)C(Cl)(Cl)Br (stereo unspecified)	75.1 µM (active)	
CCc1cnc(C2=NC(C)(C(C)C)C(=O)N2)c(C(=O)O)c1 (stereo unspecified)		inactive
Nc1c(Cl)cc([N+](=O)[O-])cc1Cl	58.4 µM (active)	
CNC(=O)ON=C(SC)C(=O)N(C)C		inactive
CCCCOC(=O)[C@@H](C)Oc1ccc(Oc2ccc(C#N)cc2F)cc1	27.6 µM (active)	
CON=C(C(=O)OC)c1ccccc1CON=C(C)c1cccc(C(F)(F)F)c1	26.4 µM (active)	

test: ACEA_AR_antagonist_AUC_viability: ACEA Biosciences xCELLigence Real-Time Cell Analysis on Androgen Receptor Antagonism for Viability (AID 2283776);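 note: hits lower the growth signal relative to DMSO meaning cytotoxicity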
In short: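 22Rv1 human prostate cancer cells were seeded on electrode plates, monitored overnight, then exposed to eight 1:4 dilutions from 100 uM final. Impedance-based growth kinetics at 80 h gave an AUC viability endpoint normalized to DMSO.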

Structure (SMILES)	AC50	outcome
CC(C1CC1)C(O)(Cn1cncn1)c1ccc(Cl)cc1 (stereo unspecified)	49.8 µM (active)	
CC(C)=CC1C(C(=O)OCN2C(=O)C3=C(CCCC3)C2=O)C1(C)C (stereo unspecified)	48.1 µM (active)	
CCCCN(CC)c1c([N+](=O)[O-])cc(C(F)(F)F)cc1[N+](=O)[O-]	43.8 µM (active)	
CC[C@H](C)[C@H]1O[C@]2(C=C[C@@H]1C)C[C@@H]1C[C@@H](C/C=C(\C)[C@@H](O[C@H]3C[C@H](OC)[C@@H](O[C@H]4C[C@H](OC)[C@@H](NC)[C@H](C)O4)[C@H](C)O3)[C@@H](C)/C=C/C=C3\CO[C@@H]4[C@H](O)C(C)=C[C@@H](C(=O)O1)[C@]34O)O2	1.34 µM (active)	
CCC(CC)Nc1c([N+](=O)[O-])cc(C)c(C)c1[N+](=O)[O-]	50 µM (active)	
CCNc1nc(Cl)nc(NC(C)(C)C#N)n1	27 µM (active)	
CC(=NC#N)N(C)Cc1ccc(Cl)nc1		inactive
CCOP(=S)(OCC)SCCSCC	80.6 µM (active)	
COP(=O)(OC)C(O)C(Cl)(Cl)Cl (stereo unspecified)	50 µM (active)	
Cc1nn(-c2cc(NS(C)(=O)=O)c(Cl)cc2Cl)c(=O)n1C(F)F		inactive
COc1cc(OC)nc(Sc2cccc(Cl)c2C(=O)O)n1		inactive
CNc1cnn(-c2cccc(C(F)(F)F)c2)c(=O)c1Cl		inactive
COc1cccc(C(=O)NN(C(=O)c2cc(C)cc(C)c2)C(C)(C)C)c1C	76.4 µM (active)	
CNC(=O)ON=C(SC)C(=O)N(C)C		inactive
CCCCOC(=O)[C@@H](C)Oc1ccc(Oc2ccc(C#N)cc2F)cc1	62.3 µM (active)	
CON=C(C(=O)OC)c1ccccc1CON=C(C)c1cccc(C(F)(F)F)c1	14.5 µM (active)	
